Results on eleven compounds are retold here after the supplement of paper PMC6522484.

Test [1] deals with DLD1. The test can be described thus: cell viability (CellTiter-Glo) relative to plate median (fraction of plate median); higher = more viable cells. The note with it: 10 µM, treatment time 24 h. The method, boiled down: (§1)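 Each value averages two independent replicates in which the well signal was normalised to the plate median (webcellHTS2, additive, without log transformation). The signal was firefly luciferase or CellTiterGlo luminescence, read on parallel plates with a Tecan F500. The cells were colorectal cancer lines with stable lentiviral TCF/Wnt firefly luciferase reporters in 384-well plates, dosed 24 h after seeding with kinase inhibitor library compounds at a final 10 µM for 24 h.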

In test [2] the test system is HCT116. The test is described as above. The note with it: 10 µM; treatment time 24 h; reporter: TCF4/Wnt. The method, boiled down: as §1
For test [3], the system named is SW480. The description is as above. The note with it: 10 µM; treatment time 24 h; reporter: 7TFP. The method, boiled down: as §1
The test system of test [4] is DLD1. Description: TCF/Wnt firefly luciferase reporter signal relative to plate median (fraction of plate median); higher = higher Wnt reporter signal. The note with it: 10 µM, treatment time 24 h. In outline:
as §1

Test [5] has as its system HCT116. The test is described as above. As to conditions: 10 µM; treatment time 24 h; reporter: TCF4/Wnt. The method, boiled down: as §1
The subject of test [6] is SW480. The test is described as above. The note with it: 10 µM; treatment time 24 h; reporter: 7TFP. The method, boiled down: as §1

Counter-ions that a name gives are not always drawn. ± gives the standard deviation of the averaged measurements.

For `CC1(COc2ccc3c(c2)ncn3-c2ccc3cccc(N4CCC(N)CC4)c3n2)COC1`, the cell viability with DLD1 [1] (reporter: 7TFP) worked out at 0.975 ± 0.02; with DLD1 [1] (reporter: TCF4/Wnt), 1.14 ± 0.11; in the test on HCT116 [2], 0.536 ± 0.13; with SW480 [3], 1.02 ± 0.014. In addition, the “TCF/Wnt firefly luciferase reporter signal” value with DLD1 [4] (reporter: 7TFP) amounted to 1.48 ± 0.25; in the test with DLD1 [4] (reporter: TCF4/Wnt), 1.73 ± 0.064; in the test with HCT116 [5], 0.288 ± 0.11; in the test on SW480 [6] it was 1.64 ± 0.014.

Turning to `N=C(N)NC(=N)NCCc1ccccc1` [Phenformin hydrochloride], the cell viability with DLD1 [1] (reporter: 7TFP) was found to be 1.185 ± 0.0071; in the test with DLD1 [1] (reporter: TCF4/Wnt), 1.06 ± 0.057; in the test on HCT116 [2], 1.21 ± 0.18; in the test with SW480 [3] it was 0.923 ± 0.086. The “TCF/Wnt firefly luciferase reporter signal” value in the test with DLD1 [4] (reporter: 7TFP) came out at 1.26 ± 0.12; with DLD1 [4] (reporter: TCF4/Wnt), 1.21 ± 0.27; with HCT116 [5], 1.3 ± 0.51; with SW480 [6], 1.17 ± 0.21.

As for `Oc1c2ccccc2c2c3c(cccc13)N=N2`, the cell viability in the test with DLD1 [1] (reporter: 7TFP) came out at 1.06 ± 0.099; in the test on DLD1 [1] (reporter: TCF4/Wnt), 1.01 ± 0.016; with HCT116 [2], 1.12 ± 0.021; in the test with SW480 [3] it was 0.931 ± 0.016. Moreover, the “TCF/Wnt firefly luciferase reporter signal” value with DLD1 [4] (reporter: 7TFP) came to 1.07 ± 0.14; with DLD1 [4] (reporter: TCF4/Wnt) it was 1.18 ± 0.014; in the test with HCT116 [5], 1.34 ± 0.23; in the test with SW480 [6], 1.06 ± 0.021.

For the compound `COc1cc2ncnc(Nc3cccc(Cl)c3)c2cc1OC` [AG-1478 (Tyrphostin AG-1478)], the cell viability with DLD1 [1] (reporter: 7TFP) was 0.949 ± 0.059; in the test with DLD1 [1] (reporter: TCF4/Wnt), 1 ± 0.053; in the test with HCT116 [2], 1.12 ± 0.014; with SW480 [3] it was 0.9395 ± 0.005. In addition, the “TCF/Wnt firefly luciferase reporter signal” value came to 0.847 ± 0.03 with DLD1 [4] (reporter: 7TFP), 0.75 ± 0.1 in the test with DLD1 [4] (reporter: TCF4/Wnt), 1.015 ± 0.0071 in the test with HCT116 [5] and 0.962 ± 0.054 with SW480 [6].

For `C=CC(=O)Nc1cc2c(Nc3ccc(F)c(Cl)c3)ncnc2cc1OCCCN1CCOCC1` [CI-1033 (Canertinib)], the cell viability came out at 0.868 ± 0.016 with DLD1 [1] (reporter: 7TFP), 0.854 ± 0.068 in the test on DLD1 [1] (reporter: TCF4/Wnt), 0.968 ± 0.059 in the test on HCT116 [2] and 1.03 ± 0.035 in the test with SW480 [3]. The “TCF/Wnt firefly luciferase reporter signal” value with DLD1 [4] (reporter: 7TFP) was determined as 0.353 ± 0.013; in the test with DLD1 [4] (reporter: TCF4/Wnt) it was 0.601 ± 0.096; in the test on HCT116 [5], 1 ± 0.19; in the test with SW480 [6], 0.771 ± 0.32.

With `CS(=O)(=O)N1CCN(Cc2cc3nc(-c4cccc5[nH]ncc45)nc(N4CCOCC4)c3s2)CC1`, the cell viability in the test on DLD1 [1] (reporter: 7TFP) was found to be 0.998 ± 0.19; in the test with DLD1 [1] (reporter: TCF4/Wnt) it was 1.03 ± 0.05; in the test on HCT116 [2], 1.08 ± 0.021; in the test on SW480 [3], 1 ± 0.035. The “TCF/Wnt firefly luciferase reporter signal” value in the test on DLD1 [4] (reporter: 7TFP) was found to be 0.93 ± 0.14; in the test with DLD1 [4] (reporter: TCF4/Wnt), 0.947 ± 0.16; with HCT116 [5] it was 1.16 ± 0.057; in the test on SW480 [6], 1.04 ± 0.075.

Regarding `COC(=O)Nc1ccc(-c2nc(N3CCOCC3)c3cnn(C4CCN(C(=O)OC)CC4)c3n2)cc1`, the cell viability with DLD1 [1] (reporter: 7TFP) was 1.13 ± 0.014; in the test with DLD1 [1] (reporter: TCF4/Wnt), 1.13 ± 0.028; with HCT116 [2], 1.105 ± 0.0071; with SW480 [3] it was 1.11 ± 0.028. The “TCF/Wnt firefly luciferase reporter signal” value in the test with DLD1 [4] (reporter: 7TFP) is 1.07 ± 0.057; in the test on DLD1 [4] (reporter: TCF4/Wnt), 0.973 ± 0.053; in the test with HCT116 [5], 1.23 ± 0.12; in the test with SW480 [6], 1.11 ± 0.085.

Consider `O=C1NC(=O)/C(=C/c2ccc3nccc(-c4ccncc4)c3c2)S1`, for which the cell viability was found to be 0.973 ± 0.038 in the test on DLD1 [1] (reporter: 7TFP), 1.07 ± 0.071 with DLD1 [1] (reporter: TCF4/Wnt), 0.597 ± 0.061 in the test with HCT116 [2] and 1.02 ± 0.13 in the test on SW480 [3]. Besides, the “TCF/Wnt firefly luciferase reporter signal” value turned out to be 0.312 ± 0.018 in the test on DLD1 [4] (reporter: 7TFP), 0.564 ± 0.29 with DLD1 [4] (reporter: TCF4/Wnt), 0.417 ± 0.25 in the test with HCT116 [5] and 0.572 ± 0.07 in the test on SW480 [6].

With `COc1cc(Nc2ncc3c(n2)-c2ccc(Cl)cc2C(c2c(F)cccc2OC)=NC3)ccc1C(=O)O` [MLN8237 (Alisertib)], the cell viability in the test with DLD1 [1] (reporter: 7TFP) was found to be 0.987 ± 0.047; in the test with DLD1 [1] (reporter: TCF4/Wnt), 0.95 ± 0.067; with HCT116 [2] it was 0.954 ± 0.12; in the test on SW480 [3], 0.943 ± 0.014. In addition, the “TCF/Wnt firefly luciferase reporter signal” value with DLD1 [4] (reporter: 7TFP) turned out to be 1.08 ± 0.014; with DLD1 [4] (reporter: TCF4/Wnt), 1.16 ± 0.16; in the test on HCT116 [5] it was 1.01 ± 0.12; in the test on SW480 [6], 0.974 ± 0.066.

As for `Cc1ncc(-c2ccnc(Nc3ccc(S(C)(=O)=O)cc3)n2)n1C(C)C`, the cell viability in the test on DLD1 [1] (reporter: 7TFP) is 1.25 ± 0.16; in the test on DLD1 [1] (reporter: TCF4/Wnt), 1.32 ± 0.099; with HCT116 [2], 0.766 ± 0.3; with SW480 [3], 1.47 ± 0.05. In addition, the “TCF/Wnt firefly luciferase reporter signal” value came out at 0.499 ± 0.026 in the test on DLD1 [4] (reporter: 7TFP), 0.277 ± 0.063 with DLD1 [4] (reporter: TCF4/Wnt), 0.156 ± 0.042 in the test on HCT116 [5] and 0.793 ± 0.035 with SW480 [6].

As for `CCc1cnn2c(NCc3ccc[n+]([O-])c3)cc(N3CCCC[C@H]3CCO)nc12`, the cell viability amounted to 0.985 ± 0.13 in the test with DLD1 [1] (reporter: 7TFP), 1.06 ± 0.021 with DLD1 [1] (reporter: TCF4/Wnt), 0.809 ± 0.27 in the test on HCT116 [2] and 1.34 ± 0.042 in the test with SW480 [3]. Moreover, the “TCF/Wnt firefly luciferase reporter signal” value worked out at 0.462 ± 0.029 with DLD1 [4] (reporter: 7TFP), 0.304 ± 0.03 with DLD1 [4] (reporter: TCF4/Wnt), 0.128 ± 0.063 in the test on HCT116 [5] and 0.61 ± 0.33 with SW480 [6].
